According to PubChem BioAssay AID1159580 (chemical genetic matrix, 2015):
Among all 5,500 compounds or so, about 2,000 (36%) were called active. Not shown: some 18% with an inconclusive outcome. No stated cut-off is given here; in the data, active means normalized growth mostly below about 0.91 (no sharp cut-off); inconclusive means no clear call, values can overlap the other calls; inactive means mostly above about 0.92. The list shows a part of the results.

Test: chemical genetic growth profiling, strain panel (AID 1159580);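 further: tested at 20 µM; growth read once vehicle control cultures reached saturation at 30 °C; 1 = growth at the plate median or of vehicle wells; lower values mean less growth of the strain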
Conditions: S. cerevisiae deletion strains, growth OD

Measured: normalized growth

COc1c2occc2c(OC)c2c(=O)cc(C)oc12
inactive: locus YJR043C, strain POL32, active compounds read low 1.03 | locus YJR066W, strain TOR1, active compounds read low 0.931 | locus YJR075W, strain HOC1, active compounds read low 1.03 | locus YKL009W, strain mrt4, active compounds read low 0.991 | locus YKL068W, active compounds read low 1.01 | locus YKL085W, strain MDH1 (second series), active compounds read low 1.01 | locus YKL085W, strain MDH1, active compounds read low 1.01 | locus YKL160W, strain elf1, active compounds read low 0.963 | locus YKR001C, strain vps1, active compounds read low 1.02 | locus YKR026C, strain gcn3, active compounds read low 0.995 | locus YKR091W, strain srl3, active compounds read low 0.998 | locus YLL001W, strain dnm1, active compounds read low 0.949 | locus YLL026W, active compounds read low 0.999 | locus YLL041C, strain sdh2, active compounds read low 0.998 | locus YLR027C, strain aat2, active compounds read low 0.99 | locus YLR039C, strain RIC1, active compounds read low 1.18 | locus YLR058C, strain SHM2, active compounds read low 1.01 | locus YLR102C, strain apc9, active compounds read low 1.01 | locus YLR113W, strain HOG1, active compounds read low 1.07 | locus YLR221C, strain rsa3, active compounds read low 0.963 | locus YLR258W, strain gsy2, active compounds read low 0.943 | locus YLR262C, strain YPT6 (second series), active compounds read low 0.985 | locus YLR268W, strain sec22, active compounds read low 0.999 | locus YLR320W, strain mms22, active compounds read low 0.941 | locus YLR342W, strain FKS1, active compounds read low 0.994 | locus YLR357W, strain rsc2, active compounds read low 1.01 | locus YLR370C, strain arc18, active compounds read low 0.996 | locus YLR371W, strain rom2, active compounds read low 1.02 | locus YLR384C, strain iki3, active compounds read low 0.986 | locus YLR418C, strain cdc73, active compounds read low 1.04 | locus YML016C, strain PPZ1, active compounds read low 1.01 | locus YML032C, strain rad52, active compounds read low 1 | locus YML120C, strain ndi1, active compounds read low 0.972 | locus YML124C, strain tub3, active compounds read low 0.999 | locus YMR058W, strain fet3, active compounds read low 0.975 | locus YMR078C, strain ctf18, active compounds read low 1.02 | locus YMR125W, strain sto1, active compounds read low 1.04 | locus YMR129W, active compounds read low 1 | locus YMR205C, strain PFK2, active compounds read low 0.985 | locus YMR223W, strain ubp8, active compounds read low 0.992 | locus YMR231W, strain pep5, active compounds read low 0.999 | locus YMR307W, strain GAS1, active compounds read low 1.17 | locus YNL067W, strain RPL9B, active compounds read low 0.986 | locus YNL128W, strain TEP1, active compounds read low 1.02 | locus YNL153C, strain GIM3, active compounds read low 1 | locus YNL183C, strain NPR1, active compounds read low 0.949 | locus YNL209W, strain ssb2, active compounds read low 0.977 | locus YNL233W, strain BNI4, active compounds read low 1.03 | locus YNL248C, strain rpa49, active compounds read low 0.989 | locus YNL250W, strain rad50, active compounds read low 1.05 | locus YNL271C, strain bni1, active compounds read low 1.01 | locus YNL298W, strain CLA4, active compounds read low 1.02 | locus YNL307C, strain MCK1, active compounds read low 1 | locus YNL322C, strain KRE1 (second series), active compounds read low 0.998 | locus YNR049C, strain mso1, active compounds read low 1 | locus YNR052C, strain pop2, active compounds read low 1.01 | locus YOL012C, strain htz1 1.05 | locus YOL147C, strain pex11, active compounds read low 1.01 | locus YOR001W, strain rrp6, active compounds read low 0.946 | locus YOR061W, strain CKA2, active compounds read low 1.02 | locus YOR069W, strain VPS5, active compounds read low 1 | locus YOR070C, strain gyp1, active compounds read low 0.988 | locus YOR080W, strain dia2, active compounds read low 0.987 | locus YOR083W, strain WHI5, active compounds read low 0.942 | locus YOR106W, strain vam3, active compounds read low 0.966 | locus YOR136W, strain idh2, active compounds read low 1.02 | locus YOR144C, strain elg1, active compounds read low 1.01 | locus YOR184W, strain ser1, active compounds read low 1.02 | locus YOR231W, strain MKK1, active compounds read low 0.997 | locus YOR265W, strain rbl2, active compounds read low 0.989 | locus YOR270C, strain vph1, active compounds read low 0.839 | locus YOR290C, strain snf2, active compounds read low 0.958 | locus YOR316C, strain cot1, active compounds read low 1.03 | locus YPL051W, strain arl3, active compounds read low 0.972 | locus YPL078C, strain atp4, active compounds read low 0.951 | locus YPL106C, strain sse1, active compounds read low 0.961 | locus YPL240C, strain hsp82, active compounds read low 0.989 | locus YPL241C, strain CIN2, active compounds read low 1.01 | locus YPL256C, strain CLN2, active compounds read low 1.03 | locus YPR119W, strain clb2, active compounds read low 1.01 | locus YPR141C, strain kar3, active compounds read low 1.01 | locus YPR163C, strain tif3, active compounds read low 0.992 | locus YPR167C, strain met16, active compounds read low 1.02 | strain wtn01, active compounds read low 0.999
active: locus YNL071W, strain lat1, active compounds read low 0.912
